MCF10A rerep = inducers of DNA re-replication in MCF 10A breast cells | MCF 10A DNA re-replication, Hoechst nuclear intensity, 48 h | Potency, µM (highest dose often 46.1 µM), for inactives: top-dose activity, positive = re-replication, usual class: activators | hit rate 2.9% among 350,000; note: % of control where 0% means no effect; nearly all actives have a fitted effect of over 50% in size
SW480 rereplic = induces DNA re-replication in SW480 colon adenocarcinoma cells; SW480 DNA re-replication, Hoechst DNA content imaging, 48 h; Potency, µM (series often up to 46.1 µM), inactives show at the highest dose re-replication activation, most hits filed as activators; hit rate 1.8% among 340,000; note: % of control where 0% means no effect; nearly all actives have a fitted effect of over 55% in size
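Compounds, transferred as 23 nL by pin tool, were incubated with cells for 48 hr; DNA content per nucleus was then quantified by Hoechst staining and fluorescence plate imaging.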
KB-V1 cytotox = KB-V1 MDR subline cytotoxicity; hit rate 3.4% among 400,000; KB-V1 MDR cells viability, CellTiter-Glo, 72 h; Potency, µM (titrated, usually from 46.1 µM), actives largely listed as cytotoxic; note: % is set by controls: 0 for no effect and ±100 for the full control effect; nearly all actives have a fitted effect of over 60% in size
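Drug-selected KB-V1 cells, grown in DMEM lacking phenol red with 10% FBS, receive compound titrations; after three days at 37 degrees C, surviving cell ATP is quantified by CellTiter-Glo luminescence and responses normalized and curve-fitted.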
HT1080-NT tox = kills 2HG-producing HT-1080-NT fibrosarcoma cells; hit rate 1.6% among 360,000; HT-1080-NT fibrosarcoma viability, CellTiter-Glo ATP luminescence, 48 h; Potency, µM (series often up to 46.1 µM), for the others: at the top dose activity, negative = less viability, hits mostly cytotoxic;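 note: NT is the 2HG producing partner of a matched IDH1 knockdown line; 0% = DMSO-treated cells and -100% = media-only wells without cells; nearly all actives have a fitted effect of over 55% in size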
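A 48-hour cytotoxicity screen used HT-1080-NT cells plated 2 hours before compound delivery. ATP-based CellTiter-Glo luminescence measured viability, normalized to DMSO and no-cell controls.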
KB-3-1 cytotox = KB-3-1 parental cell cytotoxicity. KB-3-1 viability, CellTiter-Glo ATP luminescence, 72 h. hit rate 1.4% among 400,000. Potency, µM (titrated, usually from 46.1 µM), most hits filed as cytotoxic; note: % is set by controls: 0 for no effect and ±100 for the full control effect; nearly all actives have a fitted effect of over 60% in size
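Parental KB-3-1 adenocarcinoma cells in phenol-red-free DMEM with 10% FBS were pin-treated with compounds at several concentrations, incubated 72 h at 37 °C, and viability read by CellTiter-Glo luminescence; concentration-effect curves were fitted after normalization.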
HT1080 IDH1KD tx = kills HT-1080 cells with IDH1 knockdown; Potency, µM (doses to about 46.1 µM), without a hit: at the highest dose activity, negative = toxicity, actives largely listed as cytotoxic; HT-1080 IDH1 knockdown viability, ATP luminescence, 48 h; AID 686971; hit rate 2% among 360,000;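 note: 0% = DMSO wells and -100% = cell-free medium wells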
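Knockdown cells (IDH1KD HT-1080) received compounds 2 h after plating at 750 cells/well and were kept 48 h at 37 °C in 5% FBS RPMI. A CellTiter-Glo luminescence read gave % activity for curve fitting.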
Numbers without * were called inactive. In the library only some 8% were active in any assay of this set; here they are far more common. Calls come from the whole dose curve; as a rule, active = well fitted curve in the direction sought with a large enough effect; inconclusive = small, poorly fitted or top-dose-only effect, or another doubt; inactive = no such curve, though single readings can be large; an effect the other way counts as inactive or inconclusive. Potency is the fitted concentration of half-maximal effect.

What do the screens show for `N#CCCN1CCN(C(=S)c2ccc(-c3cc(Cl)ccc3Cl)o2)CC1`?
MCF10A rerep: 8%; SW480 rereplic: 2%; KB-V1 cytotox: 6.5µM*; HT1080-NT tox: -11%; KB-3-1 cytotox: inactive; HT1080 IDH1KD tx: 0%

Results for Cc1noc2ncnc(N3CCN(c4cccc(Cl)c4)CC3)c12 ?
MCF10A rerep: inconclusive; SW480 rereplic: -2%; KB-V1 cytotox: inactive; HT1080-NT tox: -20%; KB-3-1 cytotox: inconclusive; HT1080 IDH1KD tx: -21%

Results for COC(CNC(=O)c1ccc2c3c(onc13)-c1ccccc1C2=O)OC ?
MCF10A rerep: inconclusive; SW480 rereplic: inconclusive; KB-V1 cytotox: inactive; HT1080-NT tox: 23µM*; KB-3-1 cytotox: inconclusive; HT1080 IDH1KD tx: inconclusive

What do the screens show for `COC(=O)c1cc2oc3ccccc3c2n1Cc1cccc(C)c1`?
KB-V1 cytotox: inactive; KB-3-1 cytotox: inactive

How did COC(=O)c1ccc(C(=O)NC2CCCc3c2cnn3-c2ccccc2F)nc1 (stereo not given) do in these assays?
MCF10A rerep: 15µM*; SW480 rereplic: 18µM*; KB-V1 cytotox: 4.1µM*; HT1080-NT tox: inconclusive; KB-3-1 cytotox: inconclusive; HT1080 IDH1KD tx: inconclusive

What do the screens show for `O=c1oc(-c2ccccc2)nc2sc3c(c12)CCC3`?
MCF10A rerep: -9%; SW480 rereplic: 4%; KB-V1 cytotox: inactive; HT1080-NT tox: 4%; KB-3-1 cytotox: inactive; HT1080 IDH1KD tx: 8%

What do the screens show for `Cc1ccc2c(CN3CCN(c4ccc(Cl)c(Cl)c4)CC3)cc(=O)oc2c1`?
KB-V1 cytotox: inactive; HT1080-NT tox: 9%; KB-3-1 cytotox: inactive; HT1080 IDH1KD tx: 3%

Results for O=C(O)C1CCN(c2ccccc2[N+](=O)[O-])CC1 ?
MCF10A rerep: 7%; SW480 rereplic: 4%; KB-V1 cytotox: inactive; HT1080-NT tox: -5%; KB-3-1 cytotox: inactive; HT1080 IDH1KD tx: 22%

What do the screens show for `CO/N=C(/CNC(=O)c1cccc(Cl)c1)c1ccc(Cl)cc1`?
MCF10A rerep: -2%; SW480 rereplic: -125%; KB-V1 cytotox: 23µM*; HT1080-NT tox: -4%; KB-3-1 cytotox: inactive; HT1080 IDH1KD tx: -30%

What do the screens show for `OCC1OC(n2cnc3c(/C=C(\O)c4ccccc4)ncnc32)C(O)C1O` (stereo not given)?
MCF10A rerep: 5.8µM*; SW480 rereplic: inconclusive; KB-V1 cytotox: inconclusive; HT1080-NT tox: inconclusive; KB-3-1 cytotox: inconclusive; HT1080 IDH1KD tx: 15µM*

What do the screens show for `O=C(Cc1ccc(Br)cc1)Nc1cccc(-c2cn3c(n2)SCC3)c1`?
MCF10A rerep: inconclusive; SW480 rereplic: inconclusive; KB-V1 cytotox: 8.2µM*; HT1080-NT tox: -13%; KB-3-1 cytotox: inconclusive; HT1080 IDH1KD tx: inconclusive

How did CN(C)c1ccccc1C(=O)c1ccccc1N(C)C do in these assays?
MCF10A rerep: 4.1µM*; SW480 rereplic: 8.2µM*; KB-V1 cytotox: inconclusive; HT1080-NT tox: inconclusive; KB-3-1 cytotox: 4.6µM*; HT1080 IDH1KD tx: 4.6µM*

Results for CCOC(=O)N1CCC2(CC1)C(C#N)=C(N)OC1=C2C(=O)CC(C)C1 (stereo not given) ?
MCF10A rerep: -1%; SW480 rereplic: -2%; KB-V1 cytotox: inactive; HT1080-NT tox: 8%; KB-3-1 cytotox: inactive; HT1080 IDH1KD tx: 11%

How did COc1ccc2nc(SCC(=O)Nc3ccc(S(=O)(=O)N4CCCC4)cc3)c(C#N)cc2c1 do in these assays?
MCF10A rerep: -4%; SW480 rereplic: 4%; KB-V1 cytotox: inactive; HT1080-NT tox: 4%; KB-3-1 cytotox: inactive; HT1080 IDH1KD tx: inconclusive

How did COc1ccc(C2CC(c3ccc(Cl)cc3)=NN2C(C)=O)cc1 (stereo not given) do in these assays?
MCF10A rerep: 10%; SW480 rereplic: -2%; KB-V1 cytotox: inconclusive; HT1080-NT tox: -13%; KB-3-1 cytotox: inactive; HT1080 IDH1KD tx: -6%

Results for COC(=O)c1ccc(NC(=O)C(=O)N2CCN(C(=S)Nc3cccc(OC)c3)CC2)cc1 ?
MCF10A rerep: -2%; SW480 rereplic: -27%; KB-V1 cytotox: 18µM*; HT1080-NT tox: 5%; KB-3-1 cytotox: inactive; HT1080 IDH1KD tx: 24%

Results for COc1c(Cl)cnn(-c2ccc(Cl)c(Cl)c2)c1=O ?
MCF10A rerep: 23µM*; SW480 rereplic: inconclusive; KB-V1 cytotox: inconclusive; HT1080-NT tox: -27%; KB-3-1 cytotox: inactive; HT1080 IDH1KD tx: inconclusive

What do the screens show for `O=C(CN1N=C(c2ccccc2)CCC1=O)NCCN1CCc2ccccc2C1`?
MCF10A rerep: -5%; SW480 rereplic: -10%; KB-V1 cytotox: 9.2µM*; HT1080-NT tox: -2%; KB-3-1 cytotox: inactive; HT1080 IDH1KD tx: 0%

What do the screens show for `Nc1ncnc(N)c1N=Nc1ccccc1`?
MCF10A rerep: -2%; SW480 rereplic: inconclusive; KB-V1 cytotox: inactive; HT1080-NT tox: inconclusive; KB-3-1 cytotox: inconclusive; HT1080 IDH1KD tx: 12µM*

Results for Cc1nn(-c2ccccc2)c(N2CCCC2)c1/C=N/NC(=O)c1ccccc1O ?
MCF10A rerep: inconclusive; SW480 rereplic: 1%; KB-V1 cytotox: inactive; HT1080-NT tox: -27%; KB-3-1 cytotox: inactive; HT1080 IDH1KD tx: inconclusive

How did COC(=O)c1c(C)oc2ccc(N(C(=O)c3ccncc3)S(=O)(=O)c3ccc(C)cc3C)cc12 do in these assays?
MCF10A rerep: 15µM*; SW480 rereplic: 24%; KB-V1 cytotox: inconclusive; HT1080-NT tox: 23µM*; KB-3-1 cytotox: inconclusive; HT1080 IDH1KD tx: inconclusive

What do the screens show for `COc1cc(N2CCCC2)c(OC)cc1/C=C(/C#N)c1cccc(F)c1`?
MCF10A rerep: 10%; SW480 rereplic: 8%; KB-V1 cytotox: 16µM*; HT1080-NT tox: -3%; KB-3-1 cytotox: inconclusive; HT1080 IDH1KD tx: -1%

How did COc1ccc(-c2ncc3ccccn23)cc1 do in these assays?
MCF10A rerep: -2%; SW480 rereplic: -2%; KB-V1 cytotox: inactive; HT1080-NT tox: 14%; KB-3-1 cytotox: inactive; HT1080 IDH1KD tx: 12%

Results for CCN(CC)CCNC(=O)c1ccc(N2CCCCC2)c(NS(=O)(=O)c2ccc(C)cc2)c1 ?
MCF10A rerep: 5%; SW480 rereplic: 26µM*; KB-V1 cytotox: inconclusive; HT1080-NT tox: inconclusive; KB-3-1 cytotox: inconclusive; HT1080 IDH1KD tx: inconclusive

How did Cc1c([N+](=O)[O-])cc(N2C(=O)C=CC2=O)cc1[N+](=O)[O-] do in these assays?
MCF10A rerep: 0%; SW480 rereplic: 0%; KB-V1 cytotox: inactive; HT1080-NT tox: -3%; KB-3-1 cytotox: inactive; HT1080 IDH1KD tx: 13%

Results for Cc1cccc(-c2noc(CN(C(=O)c3c(-c4ccccc4Cl)noc3C)C(C)C)n2)c1 ?
MCF10A rerep: inconclusive; SW480 rereplic: 26%; KB-V1 cytotox: inconclusive; HT1080-NT tox: -1%; KB-3-1 cytotox: inconclusive; HT1080 IDH1KD tx: -1%

Screening data from PubChem.
